Laboratory results published in PubChem BioAssay (NCI).
This is part of a sample that, as a whole, favours compounds with a hit. Of some 79,000 tested, about 15% had one in any assay. Activity calls are given as the source filed them. Rule as the data show it: active = growth inhibition above about 70%; inactive = the rest.

Legend:
[1] = NCI Yeast Anticancer Drug Screen. Data for the mec2-1 strain (AID 157); details: S. cerevisiae mec2-1 strain, active compounds read high
Summary of the method: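 Compounds were applied to mec2-1 yeast cells. Their growth was then compared with that of vehicle-treated cultures to give growth inhibition.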

[2] = NCI Yeast Anticancer Drug Screen. Data for the rad14 strain (AID 159);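 also: 0% = growth of vehicle-treated control cultures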; details: S. cerevisiae rad14 strain growth inhibition, active compounds read high
Summary of the method: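 Yeast cells carrying a defined DNA-repair defect were exposed to compounds, and growth inhibition was calculated relative to vehicle-treated control cultures.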

[3] = NCI Yeast Anticancer Drug Screen. Data for the sgs1 mgt1 strain (AID 161);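 also: 0% = growth of cultures given vehicle only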; details: S. cerevisiae sgs1 mgt1 strain, active compounds read high
Summary of the method: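 Growth of a repair-deficient yeast mutant was monitored after compound treatment and expressed as inhibition relative to vehicle-treated cultures.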

[4] = NCI Yeast Anticancer Drug Screen. Data for the CLN2oe strain (AID 163);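 also: 0% = growth of vehicle-only control cultures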; details: S. cerevisiae CLN2oe strain, active compounds read high
Summary of the method: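 Cells of an engineered yeast line with disturbed cell-cycle regulation are treated with compound. Inhibition of growth is then calculated relative to the vehicle-treated reference.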

[5] = NCI Yeast Anticancer Drug Screen. Data for the cln2 rad14 strain (AID 165);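 also: 0% = growth equal to vehicle treated cultures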; details: S. cerevisiae cln2 rad14 strain, active compounds read high
Summary of the method: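 Strain: cln2 rad14 yeast, altered in cell cycle control and DNA damage repair. Read-out: growth inhibition vs vehicle.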

[6] = NCI Yeast Anticancer Drug Screen. Data for the bub3 strain (AID 167); details: S. cerevisiae bub3 mutant strain, active compounds read high
Summary of the method: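 Compounds were applied to a genetically altered yeast strain carrying a cell-cycle control defect. Growth inhibition was scored against vehicle-treated controls.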

[7] = NCI Yeast Anticancer Drug Screen. Data for the wt2 strain (AID 169);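 also: 0% = growth of vehicle-treated yeast cultures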; details: S. cerevisiae wt2 strain growth inhibition, active compounds read high
Summary of the method: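 Growth of compound-treated yeast is measured and expressed as inhibition relative to vehicle-only controls.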

[8] = NCI Yeast Anticancer Drug Screen. Data for the mlh1 strain (AID 171);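 also: 0% = growth of vehicle-treated control cultures of the same strain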; details: S. cerevisiae mlh1 strain growth inhibition, active compounds read high
Summary of the method: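 Test agents were incubated with yeast bearing a defined DNA damage repair or cell cycle control alteration; values are growth inhibition normalised to vehicle-treated cultures.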

[9] = NCI Yeast Anticancer Drug Screen. Data for the sgs1 strain (AID 173);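 also: 0% = growth of vehicle-only control cultures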; details: S. cerevisiae sgs1 mutant, active compounds read high
Summary of the method: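 Strain with an altered DNA repair or cell cycle pathway exposed to compound. Growth then measured. Value = inhibition versus vehicle control.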

[10] = NCI Yeast Anticancer Drug Screen. Data for the mlh1 rad18 strain (AID 175); details: S. cerevisiae mlh1 rad18 strain growth inhibition, active compounds read high
Summary of the method: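 A repair-deficient yeast strain is exposed to test compound, and growth is scored relative to vehicle-treated controls.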

[11] = NCI Yeast Anticancer Drug Screen. Data for the rad18 strain (AID 177); details: S. cerevisiae rad18 mutant growth inhibition, active compounds read high
Summary of the method: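 DNA-repair-defective yeast; compound treatment; growth inhibition scored against vehicle.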

[12] = NCI Yeast Anticancer Drug Screen. Data for the rad52 strain (AID 147);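 also: 0% = growth of vehicle-treated control cultures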; details: S. cerevisiae rad52 mutant growth inhibition, active compounds read high
Summary of the method: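 Growth of repair-deficient yeast cells was compared between compound-treated and vehicle-treated cultures to give percent inhibition.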

[13] = NCI Yeast Anticancer Drug Screen. Data for the wt1 strain (AID 149);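 also: 0% = growth of vehicle-treated wt1 cultures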; details: S. cerevisiae wt1 strain (SPY 50644) growth inhibition, active compounds read high
Summary of the method: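 Yeast wt1 strain exposed to compounds; growth inhibition measured relative to vehicle-treated controls.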

[14] = NCI Yeast Anticancer Drug Screen. Data for the rad50EPP+ strain (AID 151);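 also: 0% = growth of vehicle-treated control cultures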; details: S. cerevisiae rad50 mutant strain, active compounds read high
Summary of the method: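 Measured: growth inhibition of rad50EPP+ yeast. Reference: vehicle-treated controls. Screen uses strains with defined genetic alterations in DNA damage repair or cell cycle control.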

[15] = NCI Yeast Anticancer Drug Screen. Data for the rad50 strain (AID 155);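 also: 0% = growth of vehicle-only cultures of the same strain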; details: S. cerevisiae rad50 strain growth inhibition, active compounds read high
Summary of the method: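 Yeast carrying a defined DNA repair defect were exposed to test compounds, and growth was compared with vehicle-treated controls to give percent inhibition.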

[16] = at 5.0 µM (retest, dose inferred, filed as 0.5)
[17] = at 50.0 µM (retest, dose inferred, filed as 5.0)

Measured: growth inhibition

CCN(CC)CCNc1ccc2ncn3c4ccc(O)cc4c(=O)c1c23
inactive: [1]; at 100.0 µM 22% | [2]; at 1.2 µM 2% | [2]; at 3.7 µM -1% | [2]; at 11.0 µM 3% | [2]; at 33.0 µM 3% | [2]; at 100.0 µM 6% | [3]; [16] 13% | [3]; [17] 13% | [3]; at 50.0 µM -33.6% | [4]; at 1.2 µM -4% | [4]; at 3.7 µM 1% | [4]; at 11.0 µM 0% | [4]; at 33.0 µM 2% | [4]; at 100.0 µM -1% | [5]; [16] 18% | [5]; [17] 18% | [5]; at 50.0 µM 19.9% | [6]; at 1.2 µM -7% | [6]; at 3.7 µM -9% | [6]; [16] 30% | [6]; at 11.0 µM 3% | [6]; at 33.0 µM 4% | [6]; [17] 30% | [6]; at 50.0 µM 8.45% | [6]; at 100.0 µM -11% | [7]; at 1.2 µM -1% | [7]; at 3.7 µM 1% | [7]; at 11.0 µM -3% | [7]; at 33.0 µM 1% | [7]; at 100.0 µM -2% | [8]; at 1.2 µM -5% | [8]; at 3.7 µM -4% | [8]; at 11.0 µM -2% | [8]; at 33.0 µM -5% | [8]; at 100.0 µM 10% | [9]; at 1.2 µM -4% | [9]; at 3.7 µM -6% | [9]; at 11.0 µM -6% | [9]; at 33.0 µM -4% | [9]; at 100.0 µM -1% | [10]; [16] 25% | [10]; [17] 25% | [10]; at 50.0 µM 64.7% | [11]; at 1.2 µM 0% | [11]; at 3.7 µM -4% | [11]; at 11.0 µM -11% | [11]; at 33.0 µM -8% | [11]; at 100.0 µM -14%

CC(C)Cc1ncc(CCCN=C(N)N)[nH]c1=O
active: [15]; at 50.0 µM 82.8% | [1]; at 50.0 µM 77.8% | [3]; at 50.0 µM 84.2% | [5]; at 50.0 µM 74.5% | [6]; [17] 91% | [6]; at 50.0 µM 81.8%
inactive: [12]; at 1.2 µM -7% | [12]; at 3.7 µM -10% | [12]; at 11.0 µM -5% | [12]; at 33.0 µM -1% | [12]; at 100.0 µM -5% | [13]; at 1.2 µM 0% | [13]; at 3.7 µM 1% | [13]; at 11.0 µM 4% | [13]; at 33.0 µM 3% | [13]; at 100.0 µM 6% | [14]; at 1.2 µM -2% | [14]; at 3.7 µM -13% | [14]; at 11.0 µM 0% | [14]; at 33.0 µM 9% | [14]; at 100.0 µM 9% | [15]; at 1.2 µM -14% | [15]; at 3.7 µM -19% | [15]; [16] -5% | [15]; at 11.0 µM -21% | [15]; at 33.0 µM -20% | [15]; [17] 4% | [15]; at 100.0 µM 2% | [1]; at 1.2 µM -4% | [1]; at 3.7 µM -2% | [1]; [16] 3% | [1]; at 11.0 µM -3% | [1]; at 33.0 µM -5% | [1]; [17] 49% | [1]; at 100.0 µM -3% | [2]; at 1.2 µM 0% | [2]; at 3.7 µM 1% | [2]; at 11.0 µM 15% | [2]; at 33.0 µM 11% | [2]; at 100.0 µM -2% | [3]; [16] 1% | [3]; [17] 38% | [4]; at 1.2 µM -4% | [4]; at 3.7 µM -5% | [4]; at 11.0 µM -13% | [4]; at 33.0 µM -11% | [4]; at 100.0 µM -7% | [5]; [16] -7% | [5]; [17] 38% | [6]; at 1.2 µM -9% | [6]; at 3.7 µM -6% | [6]; [16] -6% | [6]; at 11.0 µM -10% | [6]; at 33.0 µM -14% | [6]; at 100.0 µM -14% | [7]; at 1.2 µM 6% | [7]; at 3.7 µM 12% | [7]; at 11.0 µM 15% | [7]; at 33.0 µM 17% | [7]; at 100.0 µM 14% | [8]; at 1.2 µM -11% | [8]; at 3.7 µM -6% | [8]; at 11.0 µM -6% | [8]; at 33.0 µM -4% | [8]; at 100.0 µM -1% | [9]; at 1.2 µM -13% | [9]; at 3.7 µM -12% | [9]; at 11.0 µM -6% | [9]; at 33.0 µM -3% | [9]; at 100.0 µM -8% | [10]; [16] 2% | [10]; [17] 55% | [10]; at 50.0 µM 33.4% | [11]; at 1.2 µM -7% | [11]; at 3.7 µM -2% | [11]; at 11.0 µM -5% | [11]; at 33.0 µM -8% | [11]; at 100.0 µM -6%
